For 13 compounds, growth results are on record in PubChem BioAssay (NCI).

Holding throughout (assay): NCI-60 one-dose screen, 48 h (100 = growth as untreated, 0 = no growth, -100 = all killed)
Common to all, as to conditions: 10 µM unless noted

The subject of experiment [1] is NCI-H23 lung.
Experiment [2] concerns NCI-H226 lung.
For experiment [3], the system named is NCI-H322M lung.
For experiment [4], the system named is HOP-62 NSCLC.
In experiment [5] the test system is HOP-92 NSCLC.
In experiment [6] the test system is NCI-H522 lung.
For experiment [7], the system named is A549/ATCC NSCLC.
For experiment [8], the system named is 786-0 renal.
Experiment [9] concerns COLO 205 colon.

About 83,000 compounds went through this panel and 20% of them were active in at least one assay; those are over-represented in the sample as a whole.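 96-well plates, one dose, 48 hours. Percent growth reported; active if below 10.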 Unmarked numbers belong to inactive results. Activity calls are given as the source filed them.

On to `CC(C)(C)n1cc(-c2ccnc(NCCCNS(=O)(=O)c3cccc4ccccc34)c2)c(-c2cccc(O)c2)n1`, for which the growth in experiment [1] was 42.1%; in [2], 41%; in experiment [3], 43.4%; in [4] it was 47.7%; in experiment [5], 37.7%; in experiment [6], 15.8%. Moreover, the growth in experiment [7] was 29.2%; in experiment [8] it was -0.248% (active); in [9] it was -79.1% (active).
On to `CCOC(=O)c1ccc2c(c1)nc(/C=C/c1ccc(Cl)cc1)n2-c1cc(C(C)(C)C)[nH]n1`, for which the growth in experiment [1] was 77.6%; in experiment [2] it was 44.5%; in experiment [3] it was 48.7%; in experiment [4], 43.1%; in experiment [5] it was 48.2%; in experiment [6], 52.2%. Besides, the growth in [7] was 32.8%; in experiment [8], 42.7%; in [9] it was 62.5%.
In the case of `COc1cc2cc(COc3nccc(-c4ccc(Cl)cc4)n3)c(=O)[nH]c2cc1OC`, the growth in experiment [1] was 88.5%; in [2], 89.1%; in experiment [3] it was 79.6%; in experiment [4], 88.2%; in [5], 69.9%; in [6], 108%. The results for the growth in experiment [7], in experiment [8] and in experiment [9] were 67.5%, 80.9% and 44.3%, respectively.
As for `CCCCCCCCCCCCCCCCNCCC[C@@H](C)[C@H]1CC[C@H]2[C@@H]3[C@H](OCCCN)C[C@@H]4C[C@H](OCCCN)CC[C@]4(C)[C@H]3C[C@H](OCCCN)[C@]12C`, the growth was -39.7% (active) in [1]; -1.42% (active) in experiment [2]; -76.8% (active) in experiment [3]; -49.5% (active) in experiment [4]; -33.2% (active) in experiment [5]; -43.6% (active) in [6]. Also, the growth in experiment [7] was -58% (active); in experiment [8] it was -43.1% (active); in experiment [9], -40.8% (active).
On to `Cn1cc(-c2nc(-c3c[nH]c4ccccc34)cs2)c2cccnc21`, for which the growth in experiment [1] is 49.6%; in experiment [2], 65.9%; in experiment [3], 58.9%; in experiment [4] it was 33.3%; in experiment [5], 30.4%; in experiment [6], -3.47% (active). The growth is 64.9% in experiment [8] and -2.81% (active) in experiment [9].
For `Cc1cc(-c2nc3ccccc3s2)ccc1NC(=O)COc1ccc(Cl)cc1`, the growth is 79.7% in experiment [1]; 70.6% in experiment [2]; 106% in experiment [3]; 89.8% in experiment [4]; 83.5% in [5]; 87.8% in experiment [6]. Besides, the growth in experiment [7] was 109%; in experiment [8], 93.4%; in experiment [9], 110%.
For `CNC(=O)c1cc(Oc2ccc3nc(NC(=O)Nc4ccc(CN5CCOCC5)c(C(F)(F)F)c4)sc3c2)ccn1`, the growth was -4.08% (active) in experiment [1]; 17.3% in experiment [2]; 49.6% in experiment [3]; 44.6% in [4]; -7.77% (active) in experiment [5]; 22.4% in experiment [6]. Besides, the growth in experiment [7] is 20.9%; in experiment [9], 21%.
Turning to `O=C(O)c1ccc2c(c1Sc1ccccc1)C(=O)c1ccccc1C2=O`, the growth in experiment [1] was 91.1%; in [2] it was 92.6%; in [3], 82.2%; in experiment [4], 91.8%; in experiment [5], 76.7%; in experiment [6] it was 120%. The growth in experiment [7] was 96.8%; in experiment [8] it was 106%; in experiment [9], 112%.
For `COc1cc(NCCCCN=C(N)NC(N)=NC(C)C)c2ncccc2c1`, the growth in experiment [1] was -31.5% (active); in experiment [2] it was 94.3%; in [3], 33.6%; in experiment [4], 75.3%; in experiment [5], 33.7%; in experiment [6] it was -6.15% (active). Besides, the growth in [7] was 98.9%; in [8], 106%; in experiment [9], -18.5% (active).
Take `CC1=C(C)C(=O)OC([C@](C)(O)[C@]2(O)CC[C@@]3(O)[C@@H]4C[C@H]5O[C@]56CC=CC(=O)[C@]6(C)[C@H]4CC[C@]23COC(=O)c2ccc(C)o2)C1` (some centres undefined): the growth in [1] was -45% (active); in experiment [2], -20.9% (active); in experiment [3], -63% (active); in experiment [4], -73.8% (active); in experiment [5], -58.7% (active); in experiment [6], -68.7% (active). Besides, the growth in [7] is 4.97% (active); in [8], -64.1% (active); in [9] it was -72.1% (active).
On to `CCN(CC)CCCC(C)NCCCNc1cccc2cccnc12` (centres undefined), for which the growth in [1] was 92.8%; in experiment [2] it was 93.5%; in experiment [3], 79.1%; in experiment [4], 82.6%; in experiment [5], 92.5%; in [6] it was 103%. Also, the growth in [7] is 106%; in experiment [8], 109%; in experiment [9], 91.7%.
Consider `O=C(O)c1cn(C2CC2)c2cc(N3CCN(Cc4nc5c(cnn5-c5ccc([N+](=O)[O-])cc5)c(=O)[nH]4)CC3)c(F)cc2c1=O`, for which the growth in experiment [1] is 101%; in [2] it was 94.8%; in experiment [3], 99.1%; in [4], 103%; in experiment [5], 112%; in experiment [6], 95%. For the same compound, the growth in [7] is 102%; in [8], 98.9%; in experiment [9], 112%.
In the case of `COc1ccc(-c2cc(-c3cccnc3)nc3sc4c(=O)n(-c5ccc(C)cc5)cnc4c23)cc1OC`, the growth in experiment [1] was 95.7%; in experiment [2], 93.3%; in experiment [3], 92.4%; in experiment [4], 98.4%; in [5], 63.6%; in experiment [6], 99.8%. Also, the growth is 103% in [7] and 97.6% in experiment [9].
